Measurements from PubChem BioAssay (NCATS).
Active and inactive are the calls of the source. Entries that show only a call come without a potency. Calls follow the shape of the dose curve; as a rule, active = well fitted inhibition curve with a large enough effect; inconclusive = small, poorly fitted or top-dose-only effect; inactive = no such curve, though single readings can be large or run the other way.

Experiment: qHTS assay for measurement of the activity of small molecule inhibitors on Zika virus induced Caspase-3 activity in human astrocytoma cells (AID 1224859)
Conditions: SNB-19 ZIKV-induced caspase-3/7, luminescence, 6 h; series mostly up to 45.7 µM
Procedure, shortened: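 Luminescence read-out (Caspase-Glo 3/7, 30 min RT) of caspase activity in SNB-19 cells infected 6 h with ZIKV, 2 FFU/cell, after 1 h compound pretreatment; % inhibition from induction normalised to uninfected (0%) and infected (100%) wells.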

Row | SMILES | Potency
1 | O=C(c1ccc(OCCCc2cnc[nH]2)cc1)C1CC1 | inactive
2 | CC(C)ON([C@@H](C(=O)NO)C(C)C)S(=O)(=O)c1ccc(-c2ccccc2)cc1 | inactive
3 | O=C(O)CC[C@@H](C(=O)O)N1C(=O)c2ccccc2C1=O | inactive
4 | NC[C@@H]1O[C@H](C23CC4CC(CC(C4)C2)C3)Cc2c1ccc(O)c2O | inactive
5 | CNC(=O)[C@H]1O[C@@H](n2cnc3c(NCc4ccc(N)cc4)ncnc32)[C@H](O)[C@@H]1O | inactive
6 | C#C[C@]1(O)CC[C@H]2[C@@H]3CCC4=Cc5oncc5CC4(C)[C@H]3CCC21C (some centres undefined) | inactive
7 | COC(=O)c1nc(Cl)c(Cl)nc1N | inactive
8 | Nc1nc(SCc2ccc([N+](=O)[O-])cc2)c2ncn([C@@H]3O[C@H](CO)[C@@H](O)[C@H]3O)c2n1 | inactive
9 | COc1ccccc1CNCCCCCCNCCCCCCCCNCCCCCCNCc1ccccc1OC | inactive
10 | COC1=C(OC)C(=O)c2ccccc2C1=O | inactive
11 | O=P(O)(O)C(Cl)(Cl)P(=O)(O)O | inactive
12 | COc1cc2nc(N3CCN(C(=O)OCc4ccccc4)C(C(=O)NC(C)(C)C)C3)nc(N)c2cc1OC (centres undefined) | inactive
13 | N.N.O=C(O)C1(C(=O)O)CCC1.[Pt] | inactive
14 | CC1OC1P(=O)(O)O (centres undefined) | inactive
15 | OCC1O[C@H]([S-])[C@H](O)[C@@H](O)[C@@H]1O.[Au+] (some centres undefined) | inactive
16 | O=C(O)c1cc(=O)c2c(Cl)cc(Cl)cc2[nH]1 | inactive
17 | N#C/C(=C\c1c[nH]c2ccccc12)C(=O)c1ccc(O)c(O)c1 | inactive
18 | Brc1c(Br)c(Br)c2n[nH]nc2c1Br | inactive
19 | C[N+](C)(C)CC(=O)[O-] | inactive
